Records with an inconclusive call do not appear. The source made the active and inactive calls. Rule for the calls: active = hit-call score of the fitted dose curve at least 0.9, where 1 is the maximum; inconclusive = response in the unintended direction; inactive = score below 0.9.

Read-out in the test: sulfotransferase (SULT2A), SULT2A1 (gene 6822)
As to the kind of experiment: CLD_SULT2A_48hr: CellzDirect (CLD) Gene Expression Assay for sulfotransferase (SULT2A) at 48 hours (AID 2283710).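 Note: hits raise SULT2A1 transcript above the 0.2% DMSO vehicle baseline.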 The protocol: CLD_48hr is a cell-based, multiplexed-readout assay that uses hepatocyte, a human liver primary cell, with measurements taken at 48 hours after chemical dosing in a 96-well plate.CLD_SULT2A_48hr is one of 16 assay component(s) measured or calculated from the CLD_48hr assay. It is designed to make measurements of mRNA induction, a form of inducible reporter, as detected with chemiluminescence signals by Quantitative Nuclease Protection Assay (qNPA) technology.Data from the assay component CLD_SULT2A_48hr was analyzed at the endpoint, CLD_SULT2A_48hr, in the positive analysis fitting direction relative to DMSO as the negative control and baseline of activity. Using a type of inducible reporter, gain-of-signal activity can be used to understand changes in the reporter gene as they relate to the gene SULT2A1. Furthermore, this assay endpoint can be referred to as a primary readout. To generalize the intended target to other relatable targets, this assay endpoint is annotated to the transferase intended target family, where subfamily is sulfotransferase.
Human hepatocyte cultures were treated daily for two consecutive days with fresh dosing solutions containing appropriate concentrations of the 320 ToxCast chemicals (chemical identities were blinded to CellzDirect and other ToxCast collaborators), vehicle control (0.2% DMSO), and positive control inducers as summarized in Table 1. Due to the large number of treatment groups and chemicals examined, the ToxCast chemicals were divided into two groups (spanning two independent cultures of hepatocytes from separate donor preparations (Hu778: ToxCast plates 1 and 2; Hu776: ToxCast plates 3 and 4). Each preparation of human hepatocyte cultures was treated with respective vehicle control, medium only control, set of six positive controls/reference chemicals for the five hepatic receptor pathways, and a subset of eight of the ToxCast chemicals (indoxacarb, pyrithiobac-sodium, norflurazon, cyhalofop-butyl, methomyl, thiram, acetochlor, and propiconazole). These replicate data, coupled with internal replicates designed within the blinded ToxCast chemical library, provided additional data to evaluate interindividual differences between hepatocyte preparations and their potential impact on chemical profiles.Cell morphology and integrity were evaluated using phase-contrast microscopy as an indicator of hepatocyte cell health (Tyson & Green, 1987). Cultures for each treatment group (i.e., media, vehicle [0.2% DMSO], positive control inducers [multiple concentrations], and the ToxCast chemicals [multiple concentrations]) were observed and cell morphology was assessed relative to vehicle control cultures at each harvest time point (0, 6, 24, or 48 h). […] Images were evaluated at the conclusion of the study to assess changes in cell integrity and account for the effects of chemical exposure on uncharacteristic changes in concentration-dependent gene expression profiles. The results from these determinations of apparent cytotoxicity were annotated (yes/no) alongside the corresponding qNPA data for reference.At the conclusion of each treatment period, hepatocyte cultures (96-well) were washed with 1 volume of HBSS, lysed by addition of 25 ul ArrayPlate lysis buffer (HTG, Tucson, AZ), and 70 ul/well of Denaturation Oil, denatured by incubation at 95C for 10 min, and frozen at approximately -70C until analysis by nuclease protection assay (qNPA) (Roberts et al., 2007). For qNPA analysis, cell lysates were thawed at 50C for approximately 30 min, qNPA probes were added, and samples were incubated at 95C for 10 min to begin the detection process by denaturing the target RNA, dissociating the duplexes and secondary structure hybridization. At the conclusion of the hybridization period, S1 nuclease reagent was added to each sample to digest all nonprotected nucleotides at 50C for 60-90 min. […]
In the case of `CC(C)N1C(=O)c2ccccc2NS1(=O)=O`, the compound was classed as inactive.
As for `CCCC(=NOCC)C1=C(O)CC(CC(C)SCC)CC1=O` (stereo not given), the result was inactive.
As to `CS(=O)(=O)c1cc(C(F)(F)F)ccc1C(=O)c1cnoc1C1CC1`, the outcome was inactive.
On to `N#CN=C1SCCN1Cc1ccc(Cl)nc1`, for which the compound was classed as inactive.
For `COP(=S)(OC)Oc1ccc([N+](=O)[O-])c(C)c1`, the compound was classed as inactive.
Take `CC(C)=CC1C(C(=O)OCc2coc(Cc3ccccc3)c2)C1(C)C` (stereo not given): the outcome was inactive.
As to `COc1ccc(-c2ccccc2)cc1NNC(=O)OC(C)C`, the compound was called inactive.
With `CS(=O)(=O)c1ccc(C(=O)C2C(=O)CCCC2=O)c([N+](=O)[O-])c1`, the compound was classed as inactive.
The same measure, in the same setting: the result for `O=P(O)(O)CCCl` reads “inactive”; that for `COC(=O)NC(=S)Nc1ccccc1NC(=S)NC(=O)OC`, “inactive”.
For `O=C(O)c1c(Cl)ccc2cc(Cl)cnc12`, the compound was called inactive.
Same read-out and setting: with `CC(C)(C)C(=O)C(Oc1ccc(Cl)cc1)n1cncn1` (stereo not given) the entry was “inactive”; with `COP(=O)(OC)O/C(C)=C/C(=O)N(C)C`, “inactive”; with `Nc1c(Cl)c(F)nc(OCC(=O)O)c1Cl`, “inactive”.
Broadly, the AC50 is the concentration giving half of the maximal activity seen. Regarding `CC(C)N1C(=O)N(c2ccccc2)CSC1=NC(C)(C)C`, the AC50 is 33.1 µM (active).
For the compound `COc1cc(Cl)c(OC)cc1Cl`, the result was inactive.
Consider `CC(C)Nc1nc(Cl)nc(NC(C)C)n1`, for which the compound was classed as inactive.
As to `Cc1c(COC(=O)[C@@H]2[C@H](/C=C(\Cl)C(F)(F)F)C2(C)C)cccc1-c1ccccc1`, the concentration at half-maximal activity (AC50) was 5.45 µM (active).
As for `CCCCC(O)(Cn1cncn1)c1ccc(Cl)cc1Cl` (stereo not given), the call was inactive.
As for `CCCCOCN(C(=O)CCl)c1c(CC)cccc1CC`, the result was inactive.
Take `CCOP(=O)(OCC)Oc1nc(Cl)c(Cl)cc1Cl`: the compound was classed as inactive.
As for `O=c1n(Cl)c(=O)n(Cl)c(=O)n1Cl`, the compound was classed as inactive.
As for `CCCN(CC)CC1COC2(CCC(C(C)(C)C)CC2)O1` (stereo not given), the AC50 was 0.0474 µM (active).
Consider `CCOc1nc(F)cc2nc(S(=O)(=O)Nc3c(Cl)cccc3Cl)nn12`, for which the result was inactive.
As for `COCC(=O)N(c1c(C)cccc1C)C(C)C(=O)OC` (stereo not given), the AC50 was 20 µM (active).
Turning to `Cc1cnc(C2=NC(C)(C(C)C)C(=O)N2)c(C(=O)O)c1` (stereo not given), the compound was classed as inactive.
On the same count and under the same terms, the result for `Clc1cccc(C(Cl)(Cl)Cl)n1` reads “inactive”; that for `OC(c1ccc(Cl)cc1)(c1ccc(Cl)cc1)C(Cl)(Cl)Cl`, “inactive”.
`COCc1cnc(C2=NC(C)(C(C)C)C(=O)N2)c(C(=O)O)c1` (stereo not given): the call was inactive.
As to `Cn1c(-c2ccccc2)cc(-c2ccccc2)[n+]1C`, the result was inactive.
For the compound `CCNC(=O)NC(=O)C(C#N)=NOC`, the call was inactive.
As to `CSC(=O)c1c(C(F)F)nc(C(F)(F)F)c(C(=O)SC)c1CC(C)C`, the outcome was inactive.
Consider `CCN(CC)C(=O)C(C)Oc1cccc2ccccc12` (stereo not given), for which the half-maximal activity concentration (AC50) is 33 µM (active).
Regarding `CCC(C)n1c(=O)[nH]c(C)c(Br)c1=O` (stereo not given), the result was inactive.
Take `CC1(C)CON(Cc2ccccc2Cl)C1=O`: the result was inactive.
Take `CCOc1cc(C(C)(C)C)ccc1C1COC(c2c(F)cccc2F)=N1` (stereo not given): the AC50 was 7.73 µM (active).
`COc1cc(OC)nc(NC(=O)NS(=O)(=O)c2ncccc2OCC(F)(F)F)n1`: the compound was called inactive.
The same measure, in the same setting: with `CC(C)Oc1cccc(NC(=O)c2ccccc2C(F)(F)F)c1` the entry was “inactive”; with `CCOP(=S)(OCC)Oc1nc(Cl)n(C(C)C)n1`, “inactive”; with `O=C(Nc1ccccc1-c1ccc(Cl)cc1)c1cccnc1Cl`, “inactive”.

These data come from PubChem BioAssay (EPA / NIEHS).
